Assay results from the supplement of paper PMC6411743.
± gives the standard deviation of the averaged measurements. About 5,400 targets were measured; listed, in parts, are those with the largest changes and a random draw of the rest.

Compound: Nc1nc2c(ncn2[C@@H]2O[C@H](COP(=O)(O)OP(=O)(O)OP(=O)(O)O)[C@@H](O)[C@H]2O)c(=O)[nH]1 [guanosine triphosphate]
Experiment: NP40-soluble protein abundance relative to vehicle (solubility fold change) (ratio); higher = more soluble protein in presence of GTP
Procedure, shortened: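 Data come from three independent experiments in which Dounce-homogenised Jurkat crude lysate was treated at eight concentrations from 0.1 to 10 mM. Treatment ran 10 min at room temperature and then 3 min at 37 °C, after which 0.8% NP40 and benzonase were added for 60 min at 4 °C before ultracentrifugation. The supernatant underwent TMT labelling and LC-MS/MS, and vsn-normalised intensities were expressed as fold change against the detergent-processed vehicle in each replicate.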

Chain of UniProt P67936 (P67936 whole entry, one chain of several): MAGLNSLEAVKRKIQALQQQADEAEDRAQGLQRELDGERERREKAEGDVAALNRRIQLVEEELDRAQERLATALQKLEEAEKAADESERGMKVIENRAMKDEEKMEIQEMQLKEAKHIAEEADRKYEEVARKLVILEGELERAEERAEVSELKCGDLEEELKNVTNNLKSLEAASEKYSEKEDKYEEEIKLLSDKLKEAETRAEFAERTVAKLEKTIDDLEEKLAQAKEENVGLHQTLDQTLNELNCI
Chain of UniProt O14925 (O14925 whole entry): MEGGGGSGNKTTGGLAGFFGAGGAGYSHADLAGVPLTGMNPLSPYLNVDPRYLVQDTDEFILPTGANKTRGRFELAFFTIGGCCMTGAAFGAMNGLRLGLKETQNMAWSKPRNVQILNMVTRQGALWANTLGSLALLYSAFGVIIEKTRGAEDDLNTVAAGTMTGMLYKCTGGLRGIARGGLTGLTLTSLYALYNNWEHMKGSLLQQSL
Chain of UniProt O43399 (O43399 whole entry): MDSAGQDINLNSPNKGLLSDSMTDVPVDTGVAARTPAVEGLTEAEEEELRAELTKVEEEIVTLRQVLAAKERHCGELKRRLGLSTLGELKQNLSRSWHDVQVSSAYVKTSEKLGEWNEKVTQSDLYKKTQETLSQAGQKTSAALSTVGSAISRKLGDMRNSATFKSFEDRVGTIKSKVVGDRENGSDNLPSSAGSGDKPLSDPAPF
Chain of UniProt O60216 (O60216 whole entry): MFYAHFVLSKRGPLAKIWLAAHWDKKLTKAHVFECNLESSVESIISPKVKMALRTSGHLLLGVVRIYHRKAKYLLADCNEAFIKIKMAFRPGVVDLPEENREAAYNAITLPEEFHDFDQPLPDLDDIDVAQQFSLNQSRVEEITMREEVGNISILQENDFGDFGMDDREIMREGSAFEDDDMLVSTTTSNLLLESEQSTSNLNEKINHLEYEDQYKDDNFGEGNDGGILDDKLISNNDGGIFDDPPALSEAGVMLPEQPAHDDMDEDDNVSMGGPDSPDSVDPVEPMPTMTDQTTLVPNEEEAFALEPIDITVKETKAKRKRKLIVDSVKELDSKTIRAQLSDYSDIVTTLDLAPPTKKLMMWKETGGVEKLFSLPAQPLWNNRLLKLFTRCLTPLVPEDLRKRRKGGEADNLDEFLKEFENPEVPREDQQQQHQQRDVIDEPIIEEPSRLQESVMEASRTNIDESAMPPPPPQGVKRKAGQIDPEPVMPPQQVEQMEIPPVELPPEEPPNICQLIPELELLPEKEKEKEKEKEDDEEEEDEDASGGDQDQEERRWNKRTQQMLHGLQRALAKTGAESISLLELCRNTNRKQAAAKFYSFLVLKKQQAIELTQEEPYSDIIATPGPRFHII
Chain of UniProt Q9Y2L5 (Q9Y2L5 whole entry, one chain of several): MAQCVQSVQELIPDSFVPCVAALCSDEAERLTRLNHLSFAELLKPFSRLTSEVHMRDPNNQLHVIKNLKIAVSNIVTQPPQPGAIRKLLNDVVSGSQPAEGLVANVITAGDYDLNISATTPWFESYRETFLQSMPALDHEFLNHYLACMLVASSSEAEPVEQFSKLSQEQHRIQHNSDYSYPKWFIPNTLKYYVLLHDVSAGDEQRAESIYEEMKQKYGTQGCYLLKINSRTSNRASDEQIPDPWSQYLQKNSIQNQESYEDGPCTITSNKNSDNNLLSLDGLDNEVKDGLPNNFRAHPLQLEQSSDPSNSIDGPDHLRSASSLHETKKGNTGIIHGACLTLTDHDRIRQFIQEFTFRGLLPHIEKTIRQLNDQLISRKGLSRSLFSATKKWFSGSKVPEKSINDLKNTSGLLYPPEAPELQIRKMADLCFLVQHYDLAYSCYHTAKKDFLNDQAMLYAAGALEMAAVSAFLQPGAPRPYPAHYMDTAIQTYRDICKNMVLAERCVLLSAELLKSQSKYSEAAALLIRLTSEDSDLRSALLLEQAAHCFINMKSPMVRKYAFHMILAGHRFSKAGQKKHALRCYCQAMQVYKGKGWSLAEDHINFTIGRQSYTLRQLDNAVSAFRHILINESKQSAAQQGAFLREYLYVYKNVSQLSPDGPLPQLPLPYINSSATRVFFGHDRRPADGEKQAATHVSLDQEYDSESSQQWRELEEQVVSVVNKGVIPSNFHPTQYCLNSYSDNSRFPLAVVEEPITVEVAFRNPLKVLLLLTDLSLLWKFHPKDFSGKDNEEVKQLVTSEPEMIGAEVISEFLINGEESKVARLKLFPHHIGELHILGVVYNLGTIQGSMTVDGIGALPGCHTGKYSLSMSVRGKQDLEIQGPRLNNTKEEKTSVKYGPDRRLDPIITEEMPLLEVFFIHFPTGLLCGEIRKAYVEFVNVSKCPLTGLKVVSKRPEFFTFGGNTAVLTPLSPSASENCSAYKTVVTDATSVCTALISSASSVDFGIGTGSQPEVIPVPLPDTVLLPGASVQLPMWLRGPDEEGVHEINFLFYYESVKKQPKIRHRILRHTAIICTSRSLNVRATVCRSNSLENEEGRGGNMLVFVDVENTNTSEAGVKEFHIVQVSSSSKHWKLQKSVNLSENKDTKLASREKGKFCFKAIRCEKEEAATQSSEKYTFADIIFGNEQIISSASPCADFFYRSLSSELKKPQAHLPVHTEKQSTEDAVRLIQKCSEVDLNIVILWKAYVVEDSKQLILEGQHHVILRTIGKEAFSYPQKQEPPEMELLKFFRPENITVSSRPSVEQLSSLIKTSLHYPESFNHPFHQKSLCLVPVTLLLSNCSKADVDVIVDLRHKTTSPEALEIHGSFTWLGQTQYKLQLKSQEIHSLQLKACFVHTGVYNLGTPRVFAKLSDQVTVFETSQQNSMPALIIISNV
Chain of UniProt P50395 (P50395 whole entry, one chain of several): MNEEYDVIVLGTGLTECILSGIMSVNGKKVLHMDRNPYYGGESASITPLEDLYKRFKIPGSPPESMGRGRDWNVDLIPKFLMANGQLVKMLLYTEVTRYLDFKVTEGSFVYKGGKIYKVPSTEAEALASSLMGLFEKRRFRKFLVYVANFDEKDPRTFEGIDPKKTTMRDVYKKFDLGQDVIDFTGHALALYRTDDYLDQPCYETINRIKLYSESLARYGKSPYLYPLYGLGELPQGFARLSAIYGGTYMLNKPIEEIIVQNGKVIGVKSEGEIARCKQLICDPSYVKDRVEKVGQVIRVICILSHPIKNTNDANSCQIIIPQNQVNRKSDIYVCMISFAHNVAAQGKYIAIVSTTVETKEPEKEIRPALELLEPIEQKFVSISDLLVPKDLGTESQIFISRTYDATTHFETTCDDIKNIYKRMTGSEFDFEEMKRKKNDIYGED
Chain of UniProt P50897 (P50897 whole entry): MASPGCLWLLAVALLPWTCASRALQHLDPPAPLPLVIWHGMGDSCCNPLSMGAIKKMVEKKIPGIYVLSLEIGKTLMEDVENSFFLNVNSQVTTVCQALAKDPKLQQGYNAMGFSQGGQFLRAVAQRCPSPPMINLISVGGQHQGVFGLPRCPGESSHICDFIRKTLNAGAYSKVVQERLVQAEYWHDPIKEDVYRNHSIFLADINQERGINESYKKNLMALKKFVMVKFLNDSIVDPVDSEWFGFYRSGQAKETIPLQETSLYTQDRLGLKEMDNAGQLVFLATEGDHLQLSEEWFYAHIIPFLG
Chain of UniProt O60508 (O60508 whole entry, one chain of several): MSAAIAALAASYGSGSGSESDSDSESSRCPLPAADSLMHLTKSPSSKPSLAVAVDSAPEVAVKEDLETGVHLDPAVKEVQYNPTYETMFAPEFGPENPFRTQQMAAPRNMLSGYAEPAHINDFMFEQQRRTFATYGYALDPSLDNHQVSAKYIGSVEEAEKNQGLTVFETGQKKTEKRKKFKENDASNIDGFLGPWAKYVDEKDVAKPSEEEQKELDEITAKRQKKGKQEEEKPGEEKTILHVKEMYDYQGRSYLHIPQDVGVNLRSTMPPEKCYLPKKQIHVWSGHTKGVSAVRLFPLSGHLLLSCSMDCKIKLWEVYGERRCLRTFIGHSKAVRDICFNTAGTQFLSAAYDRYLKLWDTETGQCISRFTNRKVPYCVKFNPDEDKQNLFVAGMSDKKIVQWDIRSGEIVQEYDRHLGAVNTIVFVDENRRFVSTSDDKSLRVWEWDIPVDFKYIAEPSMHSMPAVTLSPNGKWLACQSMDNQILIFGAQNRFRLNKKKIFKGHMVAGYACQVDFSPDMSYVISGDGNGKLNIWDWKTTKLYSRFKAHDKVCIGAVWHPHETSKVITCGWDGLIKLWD
Chain of UniProt O75582 (O75582 whole entry, looked up, one chain of several): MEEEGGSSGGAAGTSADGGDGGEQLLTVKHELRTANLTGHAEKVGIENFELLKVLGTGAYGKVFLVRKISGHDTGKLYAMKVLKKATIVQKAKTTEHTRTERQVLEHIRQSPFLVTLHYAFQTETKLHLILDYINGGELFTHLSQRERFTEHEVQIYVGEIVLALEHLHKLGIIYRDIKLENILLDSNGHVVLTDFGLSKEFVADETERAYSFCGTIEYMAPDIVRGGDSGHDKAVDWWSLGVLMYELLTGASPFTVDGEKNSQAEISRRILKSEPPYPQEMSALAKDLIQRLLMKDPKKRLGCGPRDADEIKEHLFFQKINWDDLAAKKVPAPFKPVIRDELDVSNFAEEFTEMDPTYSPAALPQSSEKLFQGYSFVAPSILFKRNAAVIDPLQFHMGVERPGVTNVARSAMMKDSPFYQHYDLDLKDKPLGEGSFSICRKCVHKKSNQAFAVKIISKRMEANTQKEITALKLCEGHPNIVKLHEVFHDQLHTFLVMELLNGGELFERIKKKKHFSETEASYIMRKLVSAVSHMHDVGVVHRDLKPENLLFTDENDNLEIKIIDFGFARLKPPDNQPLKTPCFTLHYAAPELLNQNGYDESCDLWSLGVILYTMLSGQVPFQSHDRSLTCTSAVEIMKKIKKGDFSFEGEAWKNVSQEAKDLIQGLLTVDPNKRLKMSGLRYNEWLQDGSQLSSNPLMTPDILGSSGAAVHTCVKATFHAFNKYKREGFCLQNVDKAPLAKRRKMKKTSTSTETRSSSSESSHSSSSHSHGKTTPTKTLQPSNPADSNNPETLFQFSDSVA

Target	NP40-soluble protein abundance (concentration: 0.1mM)	NP40-soluble protein abundance (concentration: 0.5mM)	NP40-soluble protein abundance (concentration: 1mM)	NP40-soluble protein abundance (concentration: 2mM)	NP40-soluble protein abundance (concentration: 4mM)	NP40-soluble protein abundance (concentration: 6mM)	NP40-soluble protein abundance (concentration: 8mM)	NP40-soluble protein abundance (concentration: 10mM)
M0R2U2|P22087 (UniProt P22087)	1.02 ± 0.054	1.03 ± 0.032	1.08 ± 0.068	1.21 ± 0.056	1.52 ± 0.068	1.77 ± 0.082	2.13 ± 0.11	2.47 ± 0.083
UniProt P50395|Q5SX86	0.966 ± 0.022	0.999 ± 0.023	0.916 ± 0.02	0.899 ± 0.0095	0.882 ± 0.012	0.89 ± 0.017	0.859 ± 0.04	0.829 ± 0.057
K7EQW8|P67936|K7ERG3 (UniProt P67936)	0.803 ± 0.15	0.716 ± 0.089	1.39 ± 0.5	1.19 ± 0.29	1.27 ± 0.27	1.27 ± 0.21	1.15 ± 0.34	1.83 ± 0.49
UniProt P06239|P06239-3	1.013 ± 0.0087	1.04 ± 0.034	0.994 ± 0.022	1 ± 0.032	1 ± 0.023	0.963 ± 0.015	0.929 ± 0.026	0.919 ± 0.039
J3QQJ5|Q9Y2L5 (UniProt Q9Y2L5)	1.09 ± 0.062	1.1 ± 0.12	1.05 ± 0.091	1.03 ± 0.11	1 ± 0.14	0.989 ± 0.13	1.01 ± 0.12	0.981 ± 0.13
UniProt O60508|Q5SRN1	1.07 ± 0.031	1.1 ± 0.017	1.09 ± 0.022	1.072 ± 0.0076	1.05 ± 0.034	1.07 ± 0.053	1.11 ± 0.013	1.08 ± 0.042
ANXA5 (UniProt P08758)	0.882 ± 0.07	0.908 ± 0.054	0.878 ± 0.077	0.854 ± 0.076	0.819 ± 0.073	0.843 ± 0.089	0.794 ± 0.081	0.809 ± 0.085
TIMM23 (UniProt O14925)	0.979 ± 0.016	0.902 ± 0.037	0.856 ± 0.016	0.892 ± 0.02	0.904 ± 0.043	0.877 ± 0.026	0.838 ± 0.046	0.898 ± 0.042
UniProt O43399|O43399-5|O43399-7	0.814 ± 0.11	0.76 ± 0.039	1 ± 0.15	0.946 ± 0.028	0.91 ± 0.03	0.916 ± 0.033	0.875 ± 0.16	1.08 ± 0.15
PPT1 (UniProt P50897)	0.888 ± 0.06	0.859 ± 0.12	0.968 ± 0.083	0.872 ± 0.12	0.873 ± 0.068	0.887 ± 0.11	0.876 ± 0.059	0.861 ± 0.099
UniProt O75582|A0A0A0MQV2	1.05 ± 0.079	1.06 ± 0.059	0.965 ± 0.044	0.965 ± 0.068	0.979 ± 0.083	0.965 ± 0.056	0.934 ± 0.031	0.912 ± 0.044
P15531-2|P22392-2|Q32Q12 (UniProt Q32Q12+P22392+P15531)	0.983 ± 0.029	0.946 ± 0.049	0.903 ± 0.045	0.909 ± 0.068	0.9 ± 0.017	0.878 ± 0.04	0.822 ± 0.06	0.839 ± 0.025
UniProt O15111	1.03 ± 0.04	1.04 ± 0.07	0.963 ± 0.052	0.964 ± 0.081	0.961 ± 0.06	0.927 ± 0.061	0.891 ± 0.013	0.887 ± 0.024
RAD21 (UniProt O60216)	0.975 ± 0.037	0.991 ± 0.03	1.06 ± 0.023	1.07 ± 0.044	1.09 ± 0.028	1.07 ± 0.038	1.11 ± 0.062	1.12 ± 0.092
